Source: PubChem
aSyn 5UTR act: Activators via SNCA 5'UTR binding, MLPCN; activity score, % (tested at 7.5 µM), hits read low; 300,000 tested, 7.1% active; alpha-synuclein 5'UTR reporter, activators screen; AID 1814; in the data active means activity score below about -60%
* marks the source's active call; other numbers are inactive results. A selection follows.

SMILES	aSyn 5UTR act
Cc1cc(/C=C2\SC(=S)N(Cc3ccco3)C2=O)c(C)n1-c1cccnc1	-181*
Cc1csc(NC(=O)CSc2nnc(-c3ccncc3)o2)n1	-99*
CCOc1ccc(C(=O)Nc2c(C(N)=O)oc3ccccc23)cc1	-115*
CC(C)(C)n1ncc2c(=O)n(CC(=O)NCc3ccc(F)cc3)cnc21	-90*
Cc1cc(NC(=O)CSc2nc3c(C)cccc3cc2C#N)no1	-209*
N#Cc1nc(/C=C/c2ccccc2)oc1NCCCN1CCOCC1	-82*
COc1ccc(CNC(=O)c2ccc(C(C)(C)C)cc2)cc1	-126*
N/C(=N\OC(=O)c1ccc(Cl)cc1Cl)c1ccccn1	89
Cc1c(C(=O)N2CCOCC2)sc2nc(-c3ccccc3)cn12	-123*
Cc1c(Cl)c(C(=O)NNC(=S)Nc2ccc(F)cc2)nn1C	-70*
Cc1ccc(CN2C(=O)/C(=C\c3ccc(C(=O)NCc4cccnc4)cc3)Oc3ccccc32)cc1	101
COc1cccc(C(=O)Nc2ccc(C(F)(F)F)n(C)c2=O)c1	-71*
CCc1nc(-c2cc3ccc(C)cc3[nH]c2=O)no1	-84*
CCn1c(C)csc1=NC(=O)c1ccccc1O	-249*
CC(=O)c1ccc(OCc2cc(C(=O)N3CCCCC3c3cccnc3)no2)cc1 (configuration not stated)	-83*
CCOc1ccc(-n2nc3ccc(NC(=O)CC)cc3n2)cc1	-120*
C/C(=N/NS(=O)(=O)c1ccc(F)cc1)c1ccc(NC(=O)c2ccc(C)o2)cc1	-72*
O=C(Nc1nnc(C23CC4CC(CC(C4)C2)C3)s1)c1ccco1	-89*
CN(c1ccc(C(=O)NCCSC(C)(C)C)cc1)S(C)(=O)=O	-81*
CCN(CC)c1ccc(/C=C2\SC(=O)N(C(C)C)C2=O)o1	-103*
O=C(Nc1cc(-c2ccccc2)[nH]n1)c1ccc(Cl)cc1	-124*
O=C(CNCc1ccccc1)Nc1ccc(Cl)cc1	-82*
O=C(Cc1ccccc1F)Nc1nc(-c2cccs2)cs1	-78*
Cc1occc1C(=O)NC1CCCCCCC1	-77*
CS/C(N)=N/N=C/c1c(O)ccc2ccccc12	-175*
SMILES	aSyn 5UTR act
O=C(Nc1nc2ccc(Cl)cc2s1)c1ccc(Br)o1	-237*
C/C(=N\NC(=O)c1ccc(Br)cc1)c1ccccc1	-158*
Cc1cnc(C(=O)Nc2nnc(C3CC3)s2)cn1	-97*
CC(=O)Nc1cccc(-c2cn3ccccc3n2)c1	-78*
Cc1nn(C)c(C)c1S(=O)(=O)N1CCC(C(=O)Nc2ccc3c(c2)OCCO3)CC1	-111*
O=C(Nc1cccnc1Cl)c1ccc(Cl)cc1	-148*
COc1ccc(Nc2nccc3c2nnn3C)cc1	-144*
c1ccc(-c2cn3c4c(sc3n2)CCCC4)cc1	117
Cc1ccc(NC(=S)N=Nc2c(O)n(C)c3ccc(S(=O)(=O)N4CCOCC4)cc23)cc1C	77
O=[N+]([O-])c1cccc(N/N=C/c2ccc(N3CCOCC3)cc2)c1	-225*
Nc1nonc1-n1nnc(C(=O)N/N=C/c2ccc(OCc3ccccc3)cc2)c1CN1CCCCC1	-112*
CCNc1ccccc(-c2ccc3ccccc3n2)c1=O	-186*
CCc1ccc(Nc2nnc(SCC(=O)Nc3cccc(S(=O)(=O)NC4=NCCCCC4)c3)s2)cc1	-147*
COC(=O)C1C(=O)c2c([nH]c(C(=O)OC3CCCCC3)c2C)CC1C (configuration not stated)	-178*
COc1ccc(N2C(=O)c3ccccc3NC23CCCCC3)cc1	-76*
O=C(CSCc1c(F)cccc1F)Nc1ccccc1	-116*
CCN(CC)S(=O)(=O)c1ccc(N/N=C/c2ccc(O)cc2O)nc1	90
Cc1ccc(/C=C2\CCC(C3CCCC3)C2=O)cc1 (configuration not stated)	-105*
N#CC1CC(c2ccccc2)Nc2cc(Cl)ccc2N1 (configuration not stated)	-331*
Nc1c(C(=O)Nc2ccc(Cl)cc2)oc2ccccc12	-253*
Oc1ccc(-c2nnc(SCc3ccccc3)o2)cc1	-138*
CC(=O)NCCc1nc2cc(NC(=O)COc3cccc(C)c3)ccc2n1C	-62*
O=C(Nc1nc2c(F)cccc2s1)C1CC1	-111*
O=C(Nc1cccc2ncccc12)c1cc([N+](=O)[O-])ccc1Cl	-62*
O=C(Nc1ccc(F)cc1F)c1cc2ccccc2oc1=O	-156*
SMILES	aSyn 5UTR act
O=C(NC(=S)NCCO)c1sc2ccccc2c1Cl	-143*
Cc1cc(C(=O)COC(=O)c2cccn2C)c(C)n1Cc1ccco1	77
O=Cc1c(OCc2ccccc2)ccc2ccccc12	-131*
O=C1CCCC1C(=O)Nc1ccc2ccccc2c1 (configuration not stated)	-121*
CCn1nnc(NC(=O)c2ccc(-c3ccccc3[N+](=O)[O-])o2)n1	-90*
Cc1ccc(N=Nc2c(N)n(-c3ccccc3)[nH]c2=O)cc1	-154*
COc1ccc(-n2nc3c(N4CCC(C(=O)NCc5cccc(C)c5)CC4)nnc(C)c3c2C)cc1	70
Cn1c2ccccc2c(=O)c2cc(C#Cc3ccccn3)ccc21	-127*
CC(=O)Nc1ccc(S(=O)(=O)N(Cc2cccnc2)Cc2cc3ccc(C)cc3[nH]c2=O)cc1	60
